These results are taken from ChEMBL document CHEMBL3433997, “St. Jude Leishmania screening dataset” (2016).

Assay type in all cases: functional
Assay [1] addresses Solute carrier family 2, facilitated glucose transporter member 1 (Homo sapiens) (UniProt P11166). The experiment in a line: ST_JUDE_LEISH: Cytotoxicity at 2uM final concentration against transgenic Leishmania Mexicana promastigotes LmGLUT1 that are glucose transport deficient and complemented with the human glucose transporter GLUT1. Activity is measured by DNA content using SYBR green in vitro.

For assay [2], the target named is Hexose transporter 1 (Plasmodium falciparum) (UniProt O97467). The assay is described as follows: ST_JUDE_LEISH: Cytotoxicity at 2uM final concentration against transgenic Leishmania Mexicana promastigotes LmPfHT that are glucose transport deficient and complemented with the Plasmodium falciparum hexose transporter. Activity is measured by DNA content using SYBR green in vitro.

The target of assay [3] is Glucose transporter (Leishmania mexicana) (UniProt O61059). The experiment in a line: ST_JUDE_LEISH: Cytotoxicity at 2uM final concentration against transgenic Leishmania Mexicana promastigotes LmGT2 that are glucose transport deficient and complemented with the L. Mexicana glucose transporter 2. Activity is measured by DNA content using SYBR green in vitro.

Solute carrier family 2, facilitated glucose transporter member 1 (Homo sapiens), sequence (P11166 whole entry): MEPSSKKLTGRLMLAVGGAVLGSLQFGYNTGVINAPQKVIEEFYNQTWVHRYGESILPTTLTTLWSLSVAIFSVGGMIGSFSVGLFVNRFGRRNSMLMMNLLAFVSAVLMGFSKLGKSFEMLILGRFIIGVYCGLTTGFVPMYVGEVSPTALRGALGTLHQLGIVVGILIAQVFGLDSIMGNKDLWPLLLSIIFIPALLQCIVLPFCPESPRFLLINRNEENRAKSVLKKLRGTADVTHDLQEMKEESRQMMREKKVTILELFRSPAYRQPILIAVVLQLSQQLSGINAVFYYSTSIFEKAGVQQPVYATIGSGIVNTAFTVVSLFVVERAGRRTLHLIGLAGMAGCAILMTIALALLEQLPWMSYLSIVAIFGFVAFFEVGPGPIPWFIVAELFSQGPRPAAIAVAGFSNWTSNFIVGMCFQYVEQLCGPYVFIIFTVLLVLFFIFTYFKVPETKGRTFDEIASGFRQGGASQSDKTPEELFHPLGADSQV

Take `Cc1cc(F)ccc1[C@H]1CNCCN1C(=O)N(C)C(C)(C)c1cc(C(F)(F)F)cc(C(F)(F)F)c1`: the inhibition was -0.57% in assay [1], -1.23% in assay [2] and -1.4% in assay [3].

As to `Cc1nc(-c2ccc(-c3ccc(C(=O)Nc4ccc(I)c(OCC5CCCN5C)c4)cc3)c(C)c2)no1` (stereo unspecified), the values for the inhibition in assay [1], in assay [2] and in assay [3] were 9.63%, 7.75% and 5.6%, respectively.

Consider `COCCn1c(Sc2ccc(C#N)c([N+](=O)[O-])c2)nnc1-c1ccc(N(C)C)cc1`, for which the inhibition is 13% in assay [1], 13.5% in assay [2] and 11.7% in assay [3].

As to `Cc1ccc(CON2C(=N)N=C(N)NC2(C)C)cc1C`, the values for the inhibition in assay [1], in assay [2] and in assay [3] were 4.78%, 3.55% and 3.93%, respectively.

For the compound `Cc1ccc(NC(=S)NC2CCN(CCCCCNC(=O)/C=C/c3ccc(Cl)c(Cl)c3)CC2)cc1Cl`, the values for the inhibition in assay [1], in assay [2] and in assay [3] were -0.23%, -0.31% and -1.1%, respectively.

As to `COc1c(C)[nH]c(C)c(-c2ccc(Oc3cccc(C(F)(F)F)c3)cc2)c1=O`, the inhibition was 10.2% in assay [1], 10.6% in assay [2] and 4.46% in assay [3].

In the case of `Cc1cc(NC(=O)c2ccco2)ccc1OC1CCN(Cc2ccc(F)cc2)C1` (stereo unspecified), the figures for the inhibition in assay [1], in assay [2] and in assay [3] were 0.1%, 0.21% and 0.41%, respectively.

Consider `c1ccc(CN2CCC(NCc3ccccc3-c3ccc(CNC4CCCC4)cc3)CC2)cc1`, for which the inhibition is 4.61% in assay [1], 3.06% in assay [2] and 6.38% in assay [3].

As for `O=C(Cc1c[nH]cn1)Nc1cccc(-c2ccc(-c3nc4cc(F)ccc4[nH]3)s2)c1`, the inhibition was found to be 3.94% in assay [1], 6.17% in assay [2] and 0.26% in assay [3].

With `O=C(/C=C/c1ccc(Cl)c(Cl)c1)N1CCC(CCN2CCc3[nH]c4ccccc4c3C2)CC1`, the inhibition in assay [1] stood at 12.4%; in assay [2], 5.55%; in assay [3], 4.33%.

Consider `Cc1c(CCc2cccc(F)c2F)[nH]c2ccccc2c1=O`, for which the inhibition in assay [1] is -0.2%; in assay [2], 5.03%; in assay [3], 0.83%.

Turning to `CCN(CC)CCCCNc1cc(-c2[nH]c(-c3c(Cl)cccc3Cl)nc2-c2ccc3cc(OC)ccc3c2)ccn1`, the inhibition in assay [1] was 0.05%; in assay [2], -1.62%; in assay [3] it was -0.83%.

In general, inhibition refers to the drop in the measured response relative to a control, in per cent.
